This is part of a sample that, as a whole, favours compounds with a hit. Of some 83,000 tested, about 20% had one in any assay.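 48-hour exposure, single concentration, 96-well plates; percent growth endpoint where 0 means no net growth. Active: below 10.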 Unmarked numbers belong to inactive results. Activity calls are given as the source filed them.

The first assay concerns SNB-19 CNS. Kind of assay: NCI-60 one-dose screen, 48 h (100 = growth as untreated, 0 = no growth, -100 = all killed). Conditions: 10 µM.
With `O=S(=O)(NCCCNc1nccc(-c2c(-c3ccc(F)cc3)nc3sccn23)n1)c1ccc2ccccc2c1`, the growth was 82.4%.
As for `O=C(Nc1cccc(-n2cc(-c3ccncc3)c(-c3ccc(O)c(Cl)c3)n2)c1)c1ccc(Cl)c(Cl)c1`, the growth is 72.8%.
Still for that read-out and setting: then `Cc1ccc(C)c(C(O)(c2cc(C)ccc2C)C2(O)CCCCC2)c1`, with 98.8%.
Regarding `O=C(/C=C/c1cc2ccccc2[nH]c1=O)c1ccc2c(c1)OCO2`, the growth is 88.4%.
For the compound `O=C(Nc1cccc(-n2cc(-c3ccncc3)c(-c3ccc(O)c(Cl)c3)n2)c1)Nc1ccc(Cl)c(Cl)c1`, the growth was 38.2%.
For the compound `O=C(Nc1ccc(OS(=O)(=O)c2ccccc2)cc1)C12CC3CC(CC(C3)C1)C2`, the growth was 71.8%.
Take `COc1ccc(-c2nn(-c3cccc(NC(=O)Nc4ccc(Cl)c(C(F)(F)F)c4)c3)cc2-c2ccncc2)cc1Cl`: the growth was 32.2%.
For the compound `COc1ccc(-c2nn(-c3cccc(NC(=O)c4ccc(Cl)c(Cl)c4)c3)cc2-c2ccncc2)cc1Cl`, the growth was 87.1%.
As to `CCOC(=O)CCC(NC(=O)c1ccc(N)cc1)C(=O)OCC` (stereo not drawn), the growth is 109%.
Turning to `O=C(Nc1ccccc1)Nc1cccc(-n2cc(-c3ccncc3)c(-c3ccc(O)c(Cl)c3)n2)c1`, the growth was 77.2%.
In the case of `O=S(=O)(NCCNc1nccc(-c2c(-c3ccc(F)cc3)nc3sccn23)n1)c1ccc2ccccc2c1`, the growth is 105%.
The same measure, in the same setting: then `O=C(Nc1cccc(-n2cc(-c3ccncc3)c(-c3ccc(O)c(Cl)c3)n2)c1)c1cc(C(F)(F)F)cc(C(F)(F)F)c1`, with 88.4%.
Turning to `O=C(N/N=C/c1cc2ccccc2c2ccccc12)c1cc(O)c(O)c(O)c1`, the growth was 50.6%.
With `COc1ccc(-c2nn(-c3cccc(NC(=O)c4cc(C(F)(F)F)cc(C(F)(F)F)c4)c3)cc2-c2ccncc2)cc1Cl`, the growth is 90.8%.
Still for that read-out and setting: then `O=S(=O)(NCCCNc1nccc(-c2c(-c3ccc(F)cc3)nc3sccn23)n1)c1ccc(F)cc1`, with 93.2%.
Consider `COc1ccc(-c2nn(-c3cccc(NC(=O)c4ccc(N5CCOCC5)c(C(F)(F)F)c4)c3)cc2-c2ccncc2)cc1Cl`, for which the growth was 81.4%.
Take `CCCCCCN1CCN(Cc2ccc(N(CC)CC)cc2)C(=O)C1=O`: the growth is 74.4%.
For `COc1ccc(Oc2nc(NC3CCCC3)nc(Sc3ccc(OC)cc3)n2)cc1`, the growth was 90.9%.
For `COc1ccc(-c2nn(-c3cccc(NC(=O)Nc4cccc(C(F)(F)F)c4)c3)cc2-c2ccncc2)cc1Cl`, the growth was 37.1%.
As for `COc1ccc(-c2nn(-c3cccc(NC(=O)Nc4ccccc4)c3)cc2-c2ccncc2)cc1Cl`, the growth is 83.5%.
In the case of `CCOC(=O)c1ccoc1`, the growth is 97.7%.
On to `COc1ccc(/C=C/C(C)=N/OCC(=O)O)cc1`, for which the growth was 103%.
Still for that read-out and setting: then `CN(C)Cc1cn(-c2ncc(-c3ccc(C(F)(F)F)cc3)c(NC3CCCCCC3)n2)nn1`, with 92.1%.
In the case of `COc1cccc(C(=O)Nc2ccc(CN3CCc4nc5cc(OC)c(OC)cc5cc43)cc2)c1`, the growth is 69.7%.
As to `O=[N+]([O-])c1cccc(-c2ncc(-c3ccc(Cl)cc3Cl)[nH]2)c1`, the growth was 96.7%.
For the compound `CCN(CC)CCSCCN(CC)CC`, the growth is 106%.
For the compound `COc1ccc([N+](=O)[O-])c(C(=O)O)c1`, the growth is 103%.
For `CNc1ncc(-c2ccc(C(F)(F)F)cc2)c(NC2CCCCCC2)n1`, the growth is 85.2%.
For `CN(C)c1ccc(/C=C/C=N/NC(=O)c2cc(O)c(O)c(O)c2)cc1`, the growth is 79.9%.
Consider `O=C(Nc1cccc(-n2cc(-c3ccncc3)c(-c3ccc(O)c(Cl)c3)n2)c1)c1ccc(N2CCOCC2)c(C(F)(F)F)c1`, for which the growth was 67.9%.
As to `Cc1ccc(CC#N)cc1C`, the growth is 94.6%.
`O=c1oc2cc(OS(=O)(=O)c3ccccc3)ccc2c2c1CCCCC2`: the growth was 77%.
`CCOC(=O)C(NC(=O)C(Cl)Cl)C(O)c1ccccc1` (stereo not drawn): the growth was 101%.
For the compound `C/C(N)=C(\C#N)C(=O)c1ccccc1`, the growth is 107%.
Consider `Nc1ncnc2[nH]c(=O)[nH]c12`, for which the growth was 97.5%.
On the same count and under the same terms, the figure for `COc1ccc(-c2nn(-c3cccc(NC(=O)c4cccc(C(F)(F)F)c4)c3)cc2-c2ccncc2)cc1Cl` is 79.6%.
Take `O=C1CC[C@@H]2CCCC[C@@H]2C1`: the growth was 102%.
`Cc1ccc(S(=O)(=O)OCCN(CCOS(=O)(=O)c2ccc(C)cc2)c2c[nH]c(=O)[nH]c2=O)cc1`: the growth is 100%.
Consider `FC(F)(F)c1ccc(-c2cnc(-n3cc(COCCN4CCCCC4)nn3)nc2NC2CCCCCC2)cc1`, for which the growth is 84.2%.

A further assay deals with U251 CNS. Described as above. The settings on record: 10 µM.
As to `O=S(=O)(NCCCNc1nccc(-c2c(-c3ccc(F)cc3)nc3sccn23)n1)c1ccc2ccccc2c1`, the growth is 27.4%.
In the case of `O=C(Nc1cccc(-n2cc(-c3ccncc3)c(-c3ccc(O)c(Cl)c3)n2)c1)c1ccc(Cl)c(Cl)c1`, the growth was 11%.
Still for that read-out and setting: the figure for `Cc1ccc(C)c(C(O)(c2cc(C)ccc2C)C2(O)CCCCC2)c1` is 90.1%.
Same read-out and setting: the figure for `O=C(/C=C/c1cc2ccccc2[nH]c1=O)c1ccc2c(c1)OCO2` is 86.4%.
Consider `O=C(Nc1cccc(-n2cc(-c3ccncc3)c(-c3ccc(O)c(Cl)c3)n2)c1)Nc1ccc(Cl)c(Cl)c1`, for which the growth was -70.9% (active).
For the compound `O=C(Nc1ccc(OS(=O)(=O)c2ccccc2)cc1)C12CC3CC(CC(C3)C1)C2`, the growth was 34.6%.
Regarding `COc1ccc(-c2nn(-c3cccc(NC(=O)Nc4ccc(Cl)c(C(F)(F)F)c4)c3)cc2-c2ccncc2)cc1Cl`, the growth is -41.1% (active).
On the same count and under the same terms, the figure for `COc1ccc(-c2nn(-c3cccc(NC(=O)c4ccc(Cl)c(Cl)c4)c3)cc2-c2ccncc2)cc1Cl` is 64%.
In the case of `CCOC(=O)CCC(NC(=O)c1ccc(N)cc1)C(=O)OCC` (stereo not drawn), the growth is 105%.
Turning to `O=C(Nc1ccccc1)Nc1cccc(-n2cc(-c3ccncc3)c(-c3ccc(O)c(Cl)c3)n2)c1`, the growth was -9.56% (active).
For `O=S(=O)(NCCNc1nccc(-c2c(-c3ccc(F)cc3)nc3sccn23)n1)c1ccc2ccccc2c1`, the growth was 71%.
The same measure, in the same setting: the figure for `O=C(Nc1cccc(-n2cc(-c3ccncc3)c(-c3ccc(O)c(Cl)c3)n2)c1)c1cc(C(F)(F)F)cc(C(F)(F)F)c1` is 33.1%; for `O=C(N/N=C/c1cc2ccccc2c2ccccc12)c1cc(O)c(O)c(O)c1` it is 20.3%.
`COc1ccc(-c2nn(-c3cccc(NC(=O)c4cc(C(F)(F)F)cc(C(F)(F)F)c4)c3)cc2-c2ccncc2)cc1Cl`: the growth is 54.7%.
With `O=S(=O)(NCCCNc1nccc(-c2c(-c3ccc(F)cc3)nc3sccn23)n1)c1ccc(F)cc1`, the growth is 35.9%.
Turning to `COc1ccc(-c2nn(-c3cccc(NC(=O)c4ccc(N5CCOCC5)c(C(F)(F)F)c4)c3)cc2-c2ccncc2)cc1Cl`, the growth is 23.6%.
Take `CCCCCCN1CCN(Cc2ccc(N(CC)CC)cc2)C(=O)C1=O`: the growth is 17.1%.
For the compound `COc1ccc(Oc2nc(NC3CCCC3)nc(Sc3ccc(OC)cc3)n2)cc1`, the growth is 44.4%.
In the case of `COc1ccc(-c2nn(-c3cccc(NC(=O)Nc4cccc(C(F)(F)F)c4)c3)cc2-c2ccncc2)cc1Cl`, the growth is -25.2% (active).
On the same count and under the same terms, the figure for `COc1ccc(-c2nn(-c3cccc(NC(=O)Nc4ccccc4)c3)cc2-c2ccncc2)cc1Cl` is -35.8% (active).
For the compound `CCOC(=O)c1ccoc1`, the growth was 101%.
For the compound `COc1ccc(/C=C/C(C)=N/OCC(=O)O)cc1`, the growth is 95.2%.
On the same count and under the same terms, then `CN(C)Cc1cn(-c2ncc(-c3ccc(C(F)(F)F)cc3)c(NC3CCCCCC3)n2)nn1`, with 73.3%; and `COc1cccc(C(=O)Nc2ccc(CN3CCc4nc5cc(OC)c(OC)cc5cc43)cc2)c1`, with 33.9%; and `O=[N+]([O-])c1cccc(-c2ncc(-c3ccc(Cl)cc3Cl)[nH]2)c1`, with -100% (active).
As to `CCN(CC)CCSCCN(CC)CC`, the growth was 91.7%.
Turning to `COc1ccc([N+](=O)[O-])c(C(=O)O)c1`, the growth was 101%.
Consider `CNc1ncc(-c2ccc(C(F)(F)F)cc2)c(NC2CCCCCC2)n1`, for which the growth is 58.9%.
`CN(C)c1ccc(/C=C/C=N/NC(=O)c2cc(O)c(O)c(O)c2)cc1`: the growth was 59.7%.
On the same count and under the same terms, the figure for `O=C(Nc1cccc(-n2cc(-c3ccncc3)c(-c3ccc(O)c(Cl)c3)n2)c1)c1ccc(N2CCOCC2)c(C(F)(F)F)c1` is -13% (active).
Regarding `Cc1ccc(CC#N)cc1C`, the growth was 89.9%.
As to `O=c1oc2cc(OS(=O)(=O)c3ccccc3)ccc2c2c1CCCCC2`, the growth was 34.4%.
On the same count and under the same terms, the figure for `CCOC(=O)C(NC(=O)C(Cl)Cl)C(O)c1ccccc1` (stereo not drawn) is 101%; for `C/C(N)=C(\C#N)C(=O)c1ccccc1` it is 98.2%; for `Nc1ncnc2[nH]c(=O)[nH]c12` it is 97.8%.
Consider `COc1ccc(-c2nn(-c3cccc(NC(=O)c4cccc(C(F)(F)F)c4)c3)cc2-c2ccncc2)cc1Cl`, for which the growth is -3.25% (active).
`O=C1CC[C@@H]2CCCC[C@@H]2C1`: the growth is 108%.
`Cc1ccc(S(=O)(=O)OCCN(CCOS(=O)(=O)c2ccc(C)cc2)c2c[nH]c(=O)[nH]c2=O)cc1`: the growth is 95%.
The same measure, in the same setting: then `FC(F)(F)c1ccc(-c2cnc(-n3cc(COCCN4CCCCC4)nn3)nc2NC2CCCCCC2)cc1`, with -74.5% (active).

For the origin of these results see PubChem BioAssay (NCI).
